According to article PMC8384837, “Expanding the binding specificity for RNA recognition by a PUF domain”:

Key:
Experiment in all cases: yeast three-hybrid, YBZ-1, SC-Leu-His + 0.5 mM 3-AT, 4 days
Conditions in all cases: tags: N-Gal4 AD-HA kept; label: inside an RPR1-promoter hybrid RNA with tandem MS2 sites; ssRNA
PUM1 PUF domain R7-KHF = PUM1 PUF domain R7-KHF (Homo sapiens, UniProt Q14671 828-1176, S1079K;N1080H;E1083F)
Outline: (§1)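 Pumilio-1 PUF domain libraries, randomized (NNK) at the three base-contacting residues of each repeat, were co-expressed with matching RNA elements from a centromeric plasmid in strain YBZ-1 (LexA–MS2 coat fusion, HIS3 reporter). Transformants were plated on SC-Leu (input) and SC-Leu-His + 0.5 mM 3-AT (selection) for four days, and repeat regions were PCR-amplified and Illumina-sequenced. The interaction score is the log2 change in variant frequency from input to selection, with pseudocount 1 where absent.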

PUM1 PUF domain R1-VKK = PUM1 PUF domain R1-VKK (Homo sapiens, UniProt Q14671 828-1176, S863V;R864K;Q867K)
Outline: as §1

PUM1 PUF domain R1-RNQ = PUM1 PUF domain R1-RNQ (Homo sapiens, UniProt Q14671 828-1176, S863R;R864N)
Outline: as §1

PUM1 PUF domain R7-QSN = PUM1 PUF domain R7-QSN (Homo sapiens, UniProt Q14671 828-1176, S1079Q;N1080S;E1083N)
Outline: as §1

PUM1 PUF domain R7-KVV = PUM1 PUF domain R7-KVV (Homo sapiens, UniProt Q14671 828-1176, S1079K;N1080V;E1083V)
Outline: as §1

PUM1 PUF domain R3-RNA = PUM1 PUF domain R3-RNA (Homo sapiens, UniProt Q14671 828-1176, C935R;R936N;Q939A)
Outline: as §1

PUM1 PUF domain R2-RKW = PUM1 PUF domain R2-RKW (Homo sapiens, UniProt Q14671 828-1176, N899R;Y900K;Q903W)
Outline: as §1

PUM1 PUF domain R8-AYR = PUM1 PUF domain R8-AYR (Homo sapiens, UniProt Q14671 828-1176, N1122A;Q1126R)
Outline: as §1

Sequence of PUM1 PUF domain R8-AYR (Q14671 828-1176 N1122A/Q1126R): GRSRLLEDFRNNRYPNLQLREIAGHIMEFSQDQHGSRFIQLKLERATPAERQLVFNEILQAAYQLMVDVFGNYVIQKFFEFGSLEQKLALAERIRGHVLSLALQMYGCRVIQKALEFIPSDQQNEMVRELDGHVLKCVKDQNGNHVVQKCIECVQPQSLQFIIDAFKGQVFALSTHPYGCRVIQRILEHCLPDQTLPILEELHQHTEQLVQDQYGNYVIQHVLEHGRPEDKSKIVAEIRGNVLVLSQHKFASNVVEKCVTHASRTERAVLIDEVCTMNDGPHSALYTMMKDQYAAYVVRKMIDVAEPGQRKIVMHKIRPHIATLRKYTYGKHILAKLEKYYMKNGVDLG
Sequence of PUM1 PUF domain R1-RNQ (Q14671 828-1176 S863R/R864N): as the sequence (Q14671 828-1176 N1122A/Q1126R) above, with S36R, R37N, A295N, R299Q counted along it
Sequence of PUM1 PUF domain R7-KVV (Q14671 828-1176 S1079K/N1080V/E1083V): as the sequence (Q14671 828-1176 N1122A/Q1126R) above, with S252K, N253V, E256V, A295N, R299Q counted along it
Sequence of PUM1 PUF domain R1-VKK (Q14671 828-1176 S863V/R864K/Q867K): as the sequence (Q14671 828-1176 N1122A/Q1126R) above, with S36V, R37K, Q40K, A295N, R299Q counted along it
Sequence of PUM1 PUF domain R7-QSN (Q14671 828-1176 S1079Q/N1080S/E1083N): as the sequence (Q14671 828-1176 N1122A/Q1126R) above, with S252Q, N253S, E256N, A295N, R299Q counted along it
Sequence of PUM1 PUF domain R7-KHF (Q14671 828-1176 S1079K/N1080H/E1083F): as the sequence (Q14671 828-1176 N1122A/Q1126R) above, with S252K, N253H, E256F, A295N, R299Q counted along it
Sequence of PUM1 PUF domain R2-RKW (Q14671 828-1176 N899R/Y900K/Q903W): as the sequence (Q14671 828-1176 N1122A/Q1126R) above, with N72R, Y73K, Q76W, A295N, R299Q counted along it
Sequence of PUM1 PUF domain R3-RNA (Q14671 828-1176 C935R/R936N/Q939A): as the sequence (Q14671 828-1176 N1122A/Q1126R) above, with C108R, R109N, Q112A, A295N, R299Q counted along it

Sequence: GGCUAGAACUAGUGGAUCCCCCGGCGCCCGGCGGCUCGAGCCCGGGUAAGUCUAAAUAGUCUGCAUGCCGCCGGGCGCCAUGCCUGCAGGUCGACUCUAGAAAACAUG
- binding signal (PUM1 PUF domain R7-KHF): 2.94 log2 enrichment (interaction score)

Sequence: GGCUAGAACUAGUGGAUCCCCCGGCGCCCGGCGGCUCGAGCCCGGGUAAGUGUAAAUUGUCUGCAUGCCGCCGGGCGCCAUGCCUGCAGGUCGACUCUAGAAAACAUG
- binding signal (PUM1 PUF domain R1-VKK): 2.11 log2 enrichment (interaction score)

Sequence: GGCUAGAACUAGUGGAUCCCCCGGCGCCCGGCGGCUCGAGCCCGGGUAAGUGUAAAUCGUCUGCAUGCCGCCGGGCGCCAUGCCUGCAGGUCGACUCUAGAAAACAUG
- binding signal (PUM1 PUF domain R1-RNQ): 4.55 log2 enrichment (interaction score)

Sequence: GGCUAGAACUAGUGGAUCCCCCGGCGCCCGGCGGCUCGAGCCCGGGUAAGUUUAAAUAGUCUGCAUGCCGCCGGGCGCCAUGCCUGCAGGUCGACUCUAGAAAACAUG
- binding signal (PUM1 PUF domain R7-QSN): 4.28 log2 enrichment (interaction score)
- binding signal (PUM1 PUF domain R7-KVV): 2.62 log2 enrichment (interaction score)

Sequence: GGCUAGAACUAGUGGAUCCCCCGGCGCCCGGCGGCUCGAGCCCGGGUAAGUGUAAUUAGUCUGCAUGCCGCCGGGCGCCAUGCCUGCAGGUCGACUCUAGAAAACAUG
- binding signal (PUM1 PUF domain R3-RNA): 3.87 log2 enrichment (interaction score)

Sequence: GGCUAGAACUAGUGGAUCCCCCGGCGCCCGGCGGCUCGAGCCCGGGUAAGUGUAAAGAGUCUGCAUGCCGCCGGGCGCCAUGCCUGCAGGUCGACUCUAGAAAACAUG
- binding signal (PUM1 PUF domain R2-RKW): 2.92 log2 enrichment (interaction score)

Sequence: GGCUAGAACUAGUGGAUCCCCCGGCGCCCGGCGGCUCGAGCCCGGGUAAGCGUAAAUAGUCUGCAUGCCGCCGGGCGCCAUGCCUGCAGGUCGACUCUAGAAAACAUG
- binding signal (PUM1 PUF domain R8-AYR): 4.07 log2 enrichment (interaction score)

Sequence: GGCUAGAACUAGUGGAUCCCCCGGCGCCCGGCGGCUCGAGCCCGGGUAAGUGUAAAUAGUCUGCAUGCCGCCGGGCGCCAUGCCUGCAGGUCGACUCUAGAAAACAUG
- binding signal (PUM1 PUF domain R8-AYR): 4.26 log2 enrichment (interaction score)
